Screening results from PubChem BioAssay.
A selection: hits, their analogues and other compounds. The true share with any hit is near 19%.
SW480 rerep: inducers of DNA re-replication in SW480 colon cancer cells. SW480 DNA re-replication, Hoechst DNA content imaging, 48 h. Potency, µM (top dose mostly 46.1 µM), for inactives: top-dose re-replication activation, actives largely listed as activators. hit rate 1.8% among 340,000. AID 624297; further: potency means the concentration at half of the fitted maximal effect; % of control where 0% means no effect; nearly all actives have a fitted effect of over 55% in size
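Readout is total intensity of Hoechst-stained nuclei, excited at 405 nm and collected at 500-530 nm. Compound treatment lasted 48 hr at 37 C in 5% CO2 before staining.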
DT40 TDP1 no CPT: qHTS for Inhibitors of human tyrosyl-DNA phosphodiesterase 1 (TDP1): qHTS in cells in absence of CPT; Potency, µM (top dose mostly 46.2 µM), without a hit: at the highest dose activity change, negative = growth inhibition, hits mostly inhibitors; DT40 Tdp1-/- hTDP1 cells, no CPT, ATP luminescence, 48 h; hit rate 15% among 420,000; AID 686978, 2013; further: potency means the concentration at half of the fitted maximal effect; on the % scale 0 is the no-effect control and ±100 the full control effect; nearly all actives have a fitted effect of over 55% in size
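Stably hTDP1-transfected Tdp1-null chicken DT40 cells were treated with library compounds minus camptothecin and grown for at least 48 hr at 37 °C, after which cellular ATP was quantified by luminescence.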
IL-1B inflam inh: blocks inflammasome-driven IL-1 beta release | THP-1 LPS/ATP IL-1B secretion, AlphaLISA, 16 h; hits give low values | activity change, % at 57.5 µM | hit rate 4.7% among 360,000; in the data active means activity change below about -50%; inconclusive means mostly about -30% to -49%; further: on the % scale 0 is the no-effect control and ±100 the full control effect
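THP-1 cells pretreated 1 hr with compounds (up to 57.5 uM final), then stimulated with LPS (250 ng/mL final) plus ATP (1.25 mM final); secreted IL-1B measured by AlphaLISA after 16 hr, decreased signal indicating inhibition.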
BCR signal inh: blocks chronic active B-cell receptor signaling; ABC-DLBCL IkBa-CBG/CBR reporter, luminescence ratio, 4 h; Potency, µM (series often up to 46.1 µM), for the others: top-dose activity change, negative = inhibition, actives largely listed as inhibitors; hit rate 0.05% among 340,000; active means well fitted inhibition curve with a large enough effect in the signal ratio, with a control signal flat, not every such curve was filed as active; inconclusive means small, poorly fitted or top-dose-only effect, or effect the other way, or a change in a side signal; the % refers to the signal ratio;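 further: potency means the concentration at half of the fitted maximal effect; plate controls were basal doxycycline-induced cells for no effect and cells given 10 µM MG132 for full effect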
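Concentration-response series (up to 46 uM) were applied to TMD8 dual-reporter cells for 4 h at 37C with doxycycline. Green/red ratio, after filter-overlap correction, defined %Activity; red signal alone was normalised to basal cells and zero luminescence.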
MCF10A rerep: induces DNA re-replication in MCF 10a normal breast cells. MCF 10A DNA re-replication, Hoechst nuclear intensity, 48 h. Potency, µM (series often up to 46.1 µM), for inactives: at the highest dose activity, positive = re-replication, usual class: activators. hit rate 2.9% among 350,000; further: potency means the concentration at half of the fitted maximal effect; % of control where 0% means no effect; nearly all actives have a fitted effect of over 50% in size
TDP1 cell CPT: growth inhibition of DT40 Tdp1-/-;hTDP1 cells with camptothecin (screen for TDP1 inhibitors); chicken DT40 Tdp1-/-;hTDP1 cells + 20 nM CPT, ATP luminescence, 48 h; hit rate 12% among 420,000; Potency, µM (titrated, usually from 46.2 µM), for inactives: at the highest dose activity change, negative = growth inhibition, most hits filed as inhibitors; AID 686979; further: potency means the concentration at half of the fitted maximal effect; on the % scale 0 is the no-effect control and ±100 the full control effect; nearly all actives have a fitted effect of over 55% in size
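Cell growth measured by CellTiter-Glo luminescence after a minimum 48 h, 37 C compound exposure with 20 nM CPT in Tdp1-knockout DT40 cells stably expressing hTDP1, seeded 400/well; qHTS titration format.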
Numbers without * were called inactive; [ ] = dose if it differs, or a comment. Unless noted, the call rests on the fitted dose curve; in most records, active means well fitted curve in the direction sought with a large enough effect; inconclusive means small, poorly fitted or top-dose-only effect, or another doubt; inactive means no such curve, though single readings can be large; an effect the other way counts as inactive or inconclusive.

Results for COc1ccccc1-c1ccc2ncnc(NCCNC(C)=O)c2c1 ?
DT40 TDP1 no CPT: -1.5%; TDP1 cell CPT: -23.8%

How did COc1ccc(C)cc1NC(=O)c1cc2c(=O)n3cccc(C)c3nc2s1 do in these assays?
DT40 TDP1 no CPT: -2.8%; TDP1 cell CPT: 1.8%

Results for COc1ccc(S(=O)(=O)N2CCOCC2)cc1NC(=O)c1cc2ccccc2o1 ?
SW480 rerep: -52.9%; DT40 TDP1 no CPT: 13µM*; IL-1B inflam inh: -18.3; BCR signal inh: 3.7%; MCF10A rerep: inconclusive; TDP1 cell CPT: inconclusive

What do the screens show for `COc1cc(NC(=O)Cn2cnc3c(NCc4ccccc4)ncnc32)cc(OC)c1OC`?
SW480 rerep: -3.5%; DT40 TDP1 no CPT: 3.4%; IL-1B inflam inh: 23.5; BCR signal inh: inconclusive; MCF10A rerep: 10.8%; TDP1 cell CPT: 2.6%

What do the screens show for `COc1ccc(C(CC(=O)N2CCN(c3ccccc3)CC2)c2c(OC)cc(OC)c3ccc(=O)oc23)cc1` (stereo not drawn)?
SW480 rerep: -21.4%; DT40 TDP1 no CPT: inconclusive; IL-1B inflam inh: -7.5; BCR signal inh: inconclusive; MCF10A rerep: inconclusive; TDP1 cell CPT: 20.6µM*

Results for CCN(CC)C(=O)Cn1c(=O)n(-c2ccc(OC)cc2OC)c(=O)c2c(C)c(C(=O)N(CC)CC)sc21 ?
DT40 TDP1 no CPT: 16.9%; BCR signal inh: -10.1%; TDP1 cell CPT: 4.6%

What do the screens show for `FC(F)(F)c1cccc(-c2ccc(/C=N/Nc3nncc(-c4ccccc4)n3)o2)c1`?
SW480 rerep: -0.2%; DT40 TDP1 no CPT: 9.2µM*; IL-1B inflam inh: 7.3; BCR signal inh: -0.7%; MCF10A rerep: -2.0%; TDP1 cell CPT: inconclusive

Results for CCOC(=O)c1cc2c(=O)n3ccccc3nc2n(Cc2ccco2)c1=NC(=O)c1c(F)cccc1Cl ?
DT40 TDP1 no CPT: 20.6µM*; TDP1 cell CPT: inconclusive

What do the screens show for `O=C1CCCN1CCC(=O)N1CCCC(N2CCN(c3ccccc3F)CC2)C1` (stereo not drawn)?
SW480 rerep: -0.2%; DT40 TDP1 no CPT: 4.1%; IL-1B inflam inh: 14.5; BCR signal inh: 2.6%; MCF10A rerep: 1.8%; TDP1 cell CPT: -5.2%

Results for Cc1coc2c1c(C)cc1oc(=O)c(CC(=O)NCCCCCC(=O)O)c(C)c12 ?
SW480 rerep: 2.1%; DT40 TDP1 no CPT: 0.3%; IL-1B inflam inh: 16.3; BCR signal inh: 6.9%; MCF10A rerep: 2.2%; TDP1 cell CPT: 5.0%

How did NCC1O[C@@H](OC2C(N)CC(N)C(O)C2O[C@@H]2OC(CO)C(O)C2O)C(N)C(O)C1O (stereo partly drawn) do in these assays?
DT40 TDP1 no CPT: -1.2%; TDP1 cell CPT: -28.6%

Results for Cc1ccccc1CN1C(=O)CN(S(C)(=O)=O)CC1(C)C(=O)NCc1ccccc1 (stereo not drawn) ?
DT40 TDP1 no CPT: -6.4%; IL-1B inflam inh: 12.8; TDP1 cell CPT: -5.6%

What do the screens show for `CN(Cc1ccco1)c1cc(-c2ccoc2)ncn1`?
DT40 TDP1 no CPT: -2.1%; TDP1 cell CPT: -19.1%

How did OC(c1cccc(Cl)c1)c1nc(-c2ccccc2)cs1 (stereo not drawn) do in these assays?
DT40 TDP1 no CPT: -19.0%; IL-1B inflam inh: inconclusive; TDP1 cell CPT: inconclusive

How did Cc1cccc(N=C2NC(=O)/C(=C/C=C/c3ccco3)S2)c1C do in these assays?
SW480 rerep: -1.0%; DT40 TDP1 no CPT: 16.4µM*; IL-1B inflam inh: 3.9; BCR signal inh: inconclusive; MCF10A rerep: inconclusive; TDP1 cell CPT: inconclusive

What do the screens show for `Cc1ccc(CNS(=O)(=O)c2cc3[nH]c(=O)c(=O)[nH]c3cc2C)cc1`?
DT40 TDP1 no CPT: -5.3%; TDP1 cell CPT: 5.9%

What do the screens show for `Cc1nc(CC(=O)Nc2ccc(C(N)=O)cc2)cs1`?
DT40 TDP1 no CPT: 1.9%; TDP1 cell CPT: 8.4%

Results for NC(CCc1ccccc1)c1csc(NC(=O)Nc2cccc(C(F)(F)F)c2)n1 (stereo not drawn) ?
DT40 TDP1 no CPT: 20.6µM*; IL-1B inflam inh: -56.5*; TDP1 cell CPT: inconclusive

How did Cc1cc(C)nc(Sc2ncnc3sc4c(c23)CCC4)n1 do in these assays?
SW480 rerep: 13µM*; DT40 TDP1 no CPT: inconclusive; IL-1B inflam inh: -12.7; BCR signal inh: 0.6%; MCF10A rerep: -182.0%[0.0737 µM]; TDP1 cell CPT: -19.5%

How did COC(=O)C1=CN(c2ccc3c(c2)OCO3)C(N)=C(C#N)C1c1ccc(-c2ccccc2)cc1 (stereo not drawn) do in these assays?
DT40 TDP1 no CPT: 6.51µM*; IL-1B inflam inh: 67.6; TDP1 cell CPT: 5.8µM*

Results for CCOC(=O)c1ccc(N2C(=O)C3C(/C=C/c4ccccc4)OC4(C(=O)c5ccccc5C4=O)C3C2=O)cc1 (stereo not drawn) ?
SW480 rerep: -5.7%; DT40 TDP1 no CPT: inconclusive; IL-1B inflam inh: 27.7; BCR signal inh: inconclusive; MCF10A rerep: 25.9µM*; TDP1 cell CPT: -22.6%

Results for C#CCN(C[C@H]1[C@H](OC(=O)NCc2ccccc2)[C@H](OC(=O)NCc2ccccc2)C[C@@H](C(=O)OC)[C@H]1C(=O)OC)S(=O)(=O)c1ccc(C)cc1 ?
DT40 TDP1 no CPT: -104.9%; IL-1B inflam inh: inconclusive; TDP1 cell CPT: -106.8%

How did CCNC(=O)CC1C(=O)N(c2ccc(F)cc2)C(=O)N1CCOC (stereo not drawn) do in these assays?
DT40 TDP1 no CPT: -1.3%; TDP1 cell CPT: 6.7%

What do the screens show for `Nc1[nH]c(C(=O)c2ccccc2)c(-c2ccncc2)c1C(=O)NC1CC1`?
DT40 TDP1 no CPT: -15.7%; IL-1B inflam inh: -15.0; TDP1 cell CPT: -13.5%

How did COc1cc(/C=C(\C#N)C(=O)Nc2cc(C(F)(F)F)ccc2Cl)ccc1OCC(=O)Nc1cccc(C(F)(F)F)c1 do in these assays?
SW480 rerep: inconclusive; DT40 TDP1 no CPT: inconclusive; IL-1B inflam inh: 1.2; BCR signal inh: 8.2%; MCF10A rerep: 20.6µM*; TDP1 cell CPT: 23.1µM*

How did CCOC(=O)c1ccc(N(CCC2CO2)S(=O)(=O)c2ccc(C)cc2)cc1 (stereo not drawn) do in these assays?
SW480 rerep: 0.1%; DT40 TDP1 no CPT: inconclusive; IL-1B inflam inh: -18.9; MCF10A rerep: -1.3%; TDP1 cell CPT: inconclusive
